Inhibition data for four compounds are collected here from ChEMBL document CHEMBL1961873, “Compounds: GSK PKIS; Assays: Nanosyn kinase panel” (2012).

For assay [1], the system named is Epidermal growth factor receptor (Homo sapiens), P00533 [T790M]. The note with it: at 1 µM.
Assay [2] has as its system Epidermal growth factor receptor (Homo sapiens), P00533 [L858R,T790M]. The note with it: at 0.1 µM.
Assay [3] has the same test system. The note with it: at 1 µM.
Assay [4] deals with Ephrin type-A receptor 2 (Homo sapiens) (UniProt P29317). The conditions noted are these: at 0.1 µM.
For assay [5] the target is unchanged. The conditions noted are these: at 1 µM.
Assay [6] addresses T1, Ephrin type-A receptor 3 (Homo sapiens) (UniProt P29320).
T1 sequence (whole entry): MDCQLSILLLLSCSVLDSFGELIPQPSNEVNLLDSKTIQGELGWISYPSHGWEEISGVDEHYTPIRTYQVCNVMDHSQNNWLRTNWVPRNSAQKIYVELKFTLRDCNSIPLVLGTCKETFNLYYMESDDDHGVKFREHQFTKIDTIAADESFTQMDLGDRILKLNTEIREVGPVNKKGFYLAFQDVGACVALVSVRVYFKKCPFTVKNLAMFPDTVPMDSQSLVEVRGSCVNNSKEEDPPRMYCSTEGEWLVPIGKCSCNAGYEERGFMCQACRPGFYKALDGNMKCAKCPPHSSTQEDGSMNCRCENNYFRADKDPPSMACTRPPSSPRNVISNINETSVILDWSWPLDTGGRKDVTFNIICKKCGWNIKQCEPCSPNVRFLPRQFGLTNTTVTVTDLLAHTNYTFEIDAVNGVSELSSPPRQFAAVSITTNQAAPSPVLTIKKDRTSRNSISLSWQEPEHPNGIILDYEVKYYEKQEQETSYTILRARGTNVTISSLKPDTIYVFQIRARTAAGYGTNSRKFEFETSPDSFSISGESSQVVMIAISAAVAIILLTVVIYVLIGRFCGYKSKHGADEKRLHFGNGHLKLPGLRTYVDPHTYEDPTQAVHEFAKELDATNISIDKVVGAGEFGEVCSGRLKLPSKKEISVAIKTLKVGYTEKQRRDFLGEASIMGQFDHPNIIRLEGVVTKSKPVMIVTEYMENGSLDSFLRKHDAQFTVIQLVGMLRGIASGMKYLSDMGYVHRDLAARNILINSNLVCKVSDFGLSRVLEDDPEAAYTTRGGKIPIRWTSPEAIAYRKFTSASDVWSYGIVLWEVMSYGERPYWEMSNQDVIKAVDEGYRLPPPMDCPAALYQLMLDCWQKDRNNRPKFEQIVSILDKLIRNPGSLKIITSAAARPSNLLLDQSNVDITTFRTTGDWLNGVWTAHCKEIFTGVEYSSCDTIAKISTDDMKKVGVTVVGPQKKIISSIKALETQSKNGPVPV
The note with it: at 0.1 µM.

The target of assay [7] is T1, Ephrin type-A receptor 3 (Homo sapiens). The note with it: at 1 µM.
The target in assay [8] is Ephrin type-A receptor 4 (Homo sapiens) (UniProt P54764). The conditions noted are these: at 0.1 µM.
Assay [9] shares this target. The conditions noted are these: at 1 µM.
The target in assay [10] is T2, Ephrin type-B receptor 2 (Homo sapiens) (UniProt P29323).
T2 sequence (whole entry): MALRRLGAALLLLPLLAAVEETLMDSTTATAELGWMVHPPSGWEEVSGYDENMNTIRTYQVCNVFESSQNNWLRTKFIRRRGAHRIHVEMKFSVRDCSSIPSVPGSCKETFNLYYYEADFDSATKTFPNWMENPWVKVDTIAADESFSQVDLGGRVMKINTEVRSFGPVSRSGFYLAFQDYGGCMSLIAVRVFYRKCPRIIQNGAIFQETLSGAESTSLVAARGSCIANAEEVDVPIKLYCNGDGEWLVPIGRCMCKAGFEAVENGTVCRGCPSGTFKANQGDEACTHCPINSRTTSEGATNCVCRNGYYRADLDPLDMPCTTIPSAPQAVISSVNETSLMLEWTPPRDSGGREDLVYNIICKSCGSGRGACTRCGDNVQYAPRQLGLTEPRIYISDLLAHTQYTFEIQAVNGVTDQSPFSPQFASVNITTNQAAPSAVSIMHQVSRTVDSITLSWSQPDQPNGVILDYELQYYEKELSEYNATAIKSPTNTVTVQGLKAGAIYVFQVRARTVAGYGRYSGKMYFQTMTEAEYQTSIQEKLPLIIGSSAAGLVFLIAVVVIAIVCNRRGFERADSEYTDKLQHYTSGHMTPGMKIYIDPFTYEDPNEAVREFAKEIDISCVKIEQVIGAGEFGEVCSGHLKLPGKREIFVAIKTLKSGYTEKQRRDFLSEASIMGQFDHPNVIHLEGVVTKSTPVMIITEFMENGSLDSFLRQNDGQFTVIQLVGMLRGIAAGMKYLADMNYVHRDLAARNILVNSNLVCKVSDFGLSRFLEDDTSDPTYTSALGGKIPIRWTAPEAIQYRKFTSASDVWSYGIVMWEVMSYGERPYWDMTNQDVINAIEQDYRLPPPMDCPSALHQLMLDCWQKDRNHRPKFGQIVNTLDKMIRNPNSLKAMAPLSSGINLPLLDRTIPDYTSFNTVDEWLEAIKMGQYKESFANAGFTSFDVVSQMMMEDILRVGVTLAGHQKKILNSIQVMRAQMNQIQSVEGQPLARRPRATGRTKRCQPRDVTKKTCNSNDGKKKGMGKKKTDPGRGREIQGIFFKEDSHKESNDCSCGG
The note with it: at 0.1 µM.

Assay [11] has as its target T2, Ephrin type-B receptor 2 (Homo sapiens). The conditions noted are these: at 1 µM.
For assay [12], the target named is T3, Ephrin type-B receptor 3 (Homo sapiens) (UniProt P54753).
T3 sequence (whole entry): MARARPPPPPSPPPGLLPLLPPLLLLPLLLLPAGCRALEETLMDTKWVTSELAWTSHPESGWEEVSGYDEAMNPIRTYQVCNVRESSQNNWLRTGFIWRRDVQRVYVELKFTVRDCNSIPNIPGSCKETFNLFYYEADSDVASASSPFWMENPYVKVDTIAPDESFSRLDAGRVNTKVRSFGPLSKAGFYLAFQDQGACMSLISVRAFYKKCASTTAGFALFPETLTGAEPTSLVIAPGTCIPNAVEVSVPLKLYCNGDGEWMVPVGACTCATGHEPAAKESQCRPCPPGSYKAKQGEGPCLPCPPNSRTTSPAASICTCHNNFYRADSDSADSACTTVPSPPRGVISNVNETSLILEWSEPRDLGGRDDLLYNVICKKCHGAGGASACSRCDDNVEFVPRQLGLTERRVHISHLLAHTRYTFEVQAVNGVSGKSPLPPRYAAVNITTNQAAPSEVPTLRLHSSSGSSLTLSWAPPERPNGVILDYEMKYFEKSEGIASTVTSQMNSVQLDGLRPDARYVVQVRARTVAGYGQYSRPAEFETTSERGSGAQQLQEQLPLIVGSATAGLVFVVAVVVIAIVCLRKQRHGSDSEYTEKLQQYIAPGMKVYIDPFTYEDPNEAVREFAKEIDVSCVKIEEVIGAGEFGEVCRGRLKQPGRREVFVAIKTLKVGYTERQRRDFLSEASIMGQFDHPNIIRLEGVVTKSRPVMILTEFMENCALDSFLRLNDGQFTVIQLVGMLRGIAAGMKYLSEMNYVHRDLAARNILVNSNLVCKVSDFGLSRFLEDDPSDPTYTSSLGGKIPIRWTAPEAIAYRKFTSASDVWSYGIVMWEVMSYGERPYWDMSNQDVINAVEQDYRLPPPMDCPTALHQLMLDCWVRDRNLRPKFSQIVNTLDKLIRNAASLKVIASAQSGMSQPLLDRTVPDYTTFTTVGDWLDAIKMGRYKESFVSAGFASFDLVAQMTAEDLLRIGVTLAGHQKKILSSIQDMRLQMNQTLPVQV
The conditions noted are these: at 0.1 µM.

Assay [13] deals with T3, Ephrin type-B receptor 3 (Homo sapiens). The note with it: at 1 µM.
The target of assay [14] is T4, Ephrin type-B receptor 4 (Homo sapiens) (UniProt P54760).
T4 sequence (whole entry): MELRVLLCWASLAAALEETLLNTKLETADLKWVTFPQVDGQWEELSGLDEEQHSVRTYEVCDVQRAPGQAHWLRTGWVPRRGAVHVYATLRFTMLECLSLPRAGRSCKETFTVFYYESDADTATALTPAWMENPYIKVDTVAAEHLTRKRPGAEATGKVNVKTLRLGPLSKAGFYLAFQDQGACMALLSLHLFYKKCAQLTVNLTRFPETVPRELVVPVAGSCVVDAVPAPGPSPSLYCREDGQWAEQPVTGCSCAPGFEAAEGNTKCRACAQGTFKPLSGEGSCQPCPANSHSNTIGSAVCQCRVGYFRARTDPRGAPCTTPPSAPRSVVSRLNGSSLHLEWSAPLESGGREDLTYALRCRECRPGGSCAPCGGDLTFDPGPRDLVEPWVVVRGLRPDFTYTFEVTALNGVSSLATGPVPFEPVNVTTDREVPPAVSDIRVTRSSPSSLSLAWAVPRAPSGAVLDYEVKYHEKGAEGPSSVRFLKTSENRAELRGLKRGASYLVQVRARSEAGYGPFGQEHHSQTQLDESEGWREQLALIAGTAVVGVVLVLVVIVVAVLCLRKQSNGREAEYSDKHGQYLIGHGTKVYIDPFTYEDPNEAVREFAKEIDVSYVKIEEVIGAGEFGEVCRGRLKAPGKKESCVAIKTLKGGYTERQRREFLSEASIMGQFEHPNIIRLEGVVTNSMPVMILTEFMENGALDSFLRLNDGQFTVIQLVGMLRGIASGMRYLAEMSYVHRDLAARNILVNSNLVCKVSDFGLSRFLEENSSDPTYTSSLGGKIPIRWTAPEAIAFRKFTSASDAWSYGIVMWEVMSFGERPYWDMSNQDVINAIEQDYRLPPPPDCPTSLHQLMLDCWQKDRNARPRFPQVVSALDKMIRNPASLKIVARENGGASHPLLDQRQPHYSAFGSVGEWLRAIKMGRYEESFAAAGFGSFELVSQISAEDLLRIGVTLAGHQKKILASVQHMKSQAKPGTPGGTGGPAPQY
The note with it: at 0.1 µM.

Assay [15] has as its target T4, Ephrin type-B receptor 4 (Homo sapiens). The conditions noted are these: at 1 µM.
Assay [16] has as its target Receptor tyrosine-protein kinase erbB-2 (Homo sapiens) (UniProt P04626). The conditions noted are these: at 0.1 µM.
The target is the same in assay [17]. The conditions noted are these: at 1 µM.
For assay [18], the target named is Receptor tyrosine-protein kinase erbB-4 (Homo sapiens) (UniProt Q15303). The note with it: at 0.1 µM.
Assay [19] shares this target. The conditions noted are these: at 1 µM.
Assay [20] has as its target Tyrosine-protein kinase Fer (Homo sapiens) (UniProt P16591). The conditions noted are these: at 0.1 µM.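 Also: reported figures are averaged percent inhibition of FER.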

Epidermal growth factor receptor (Homo sapiens), P00533 [L858R,T790M], sequence (P00533 whole entry T790M/L858R, looked up): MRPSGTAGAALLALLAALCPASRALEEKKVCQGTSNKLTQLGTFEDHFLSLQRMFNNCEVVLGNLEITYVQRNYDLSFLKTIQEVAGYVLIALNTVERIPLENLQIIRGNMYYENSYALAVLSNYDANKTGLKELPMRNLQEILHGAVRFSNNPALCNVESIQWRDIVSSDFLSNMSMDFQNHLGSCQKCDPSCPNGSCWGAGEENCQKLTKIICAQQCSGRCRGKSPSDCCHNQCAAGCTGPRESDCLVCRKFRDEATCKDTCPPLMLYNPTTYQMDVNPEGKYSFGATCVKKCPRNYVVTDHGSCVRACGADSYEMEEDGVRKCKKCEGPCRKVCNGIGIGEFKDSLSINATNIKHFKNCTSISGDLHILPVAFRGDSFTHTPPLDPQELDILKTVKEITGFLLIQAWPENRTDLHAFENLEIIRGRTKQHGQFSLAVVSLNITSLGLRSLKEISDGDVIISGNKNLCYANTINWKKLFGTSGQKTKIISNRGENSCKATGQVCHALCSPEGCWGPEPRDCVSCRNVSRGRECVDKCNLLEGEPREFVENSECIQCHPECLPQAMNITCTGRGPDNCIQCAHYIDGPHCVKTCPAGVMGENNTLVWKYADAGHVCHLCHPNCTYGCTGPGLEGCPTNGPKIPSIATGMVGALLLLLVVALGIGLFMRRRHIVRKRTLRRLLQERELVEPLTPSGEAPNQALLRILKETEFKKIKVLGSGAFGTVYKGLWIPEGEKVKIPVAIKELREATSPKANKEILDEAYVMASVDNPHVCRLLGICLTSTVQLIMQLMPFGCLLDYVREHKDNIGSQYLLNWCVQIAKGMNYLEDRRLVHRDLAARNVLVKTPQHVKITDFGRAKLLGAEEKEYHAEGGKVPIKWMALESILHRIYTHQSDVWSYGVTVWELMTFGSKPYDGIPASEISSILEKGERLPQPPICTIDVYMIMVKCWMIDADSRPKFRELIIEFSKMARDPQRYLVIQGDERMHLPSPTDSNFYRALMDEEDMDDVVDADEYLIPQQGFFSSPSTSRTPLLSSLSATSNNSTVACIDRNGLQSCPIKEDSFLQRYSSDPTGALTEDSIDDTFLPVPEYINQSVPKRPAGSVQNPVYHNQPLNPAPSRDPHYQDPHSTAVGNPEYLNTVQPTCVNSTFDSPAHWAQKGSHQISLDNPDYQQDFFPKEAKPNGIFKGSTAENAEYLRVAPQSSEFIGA
Tyrosine-protein kinase Fer (Homo sapiens), sequence (P16591 whole entry, looked up): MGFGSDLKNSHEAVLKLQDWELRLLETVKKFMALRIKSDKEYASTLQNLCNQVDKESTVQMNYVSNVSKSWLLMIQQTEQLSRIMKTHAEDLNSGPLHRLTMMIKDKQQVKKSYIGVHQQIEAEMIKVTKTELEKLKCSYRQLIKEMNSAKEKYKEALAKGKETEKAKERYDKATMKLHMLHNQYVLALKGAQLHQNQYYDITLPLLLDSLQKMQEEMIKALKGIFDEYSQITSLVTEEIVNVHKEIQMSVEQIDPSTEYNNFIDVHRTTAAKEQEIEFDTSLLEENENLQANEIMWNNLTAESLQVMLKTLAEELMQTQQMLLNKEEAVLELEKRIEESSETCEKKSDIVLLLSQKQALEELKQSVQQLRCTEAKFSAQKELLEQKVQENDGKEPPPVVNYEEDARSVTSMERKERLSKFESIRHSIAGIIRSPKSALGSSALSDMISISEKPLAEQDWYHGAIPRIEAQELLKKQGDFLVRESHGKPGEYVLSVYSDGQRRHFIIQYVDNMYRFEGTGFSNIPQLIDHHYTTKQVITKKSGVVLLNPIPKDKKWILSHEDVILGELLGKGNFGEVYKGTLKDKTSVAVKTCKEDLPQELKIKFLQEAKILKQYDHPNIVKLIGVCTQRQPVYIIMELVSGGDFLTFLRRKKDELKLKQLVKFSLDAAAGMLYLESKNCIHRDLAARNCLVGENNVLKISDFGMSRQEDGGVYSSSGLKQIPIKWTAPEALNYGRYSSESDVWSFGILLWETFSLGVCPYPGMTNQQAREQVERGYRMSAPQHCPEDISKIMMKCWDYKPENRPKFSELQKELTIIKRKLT
Epidermal growth factor receptor (Homo sapiens), P00533 [T790M], sequence (P00533 whole entry T790M): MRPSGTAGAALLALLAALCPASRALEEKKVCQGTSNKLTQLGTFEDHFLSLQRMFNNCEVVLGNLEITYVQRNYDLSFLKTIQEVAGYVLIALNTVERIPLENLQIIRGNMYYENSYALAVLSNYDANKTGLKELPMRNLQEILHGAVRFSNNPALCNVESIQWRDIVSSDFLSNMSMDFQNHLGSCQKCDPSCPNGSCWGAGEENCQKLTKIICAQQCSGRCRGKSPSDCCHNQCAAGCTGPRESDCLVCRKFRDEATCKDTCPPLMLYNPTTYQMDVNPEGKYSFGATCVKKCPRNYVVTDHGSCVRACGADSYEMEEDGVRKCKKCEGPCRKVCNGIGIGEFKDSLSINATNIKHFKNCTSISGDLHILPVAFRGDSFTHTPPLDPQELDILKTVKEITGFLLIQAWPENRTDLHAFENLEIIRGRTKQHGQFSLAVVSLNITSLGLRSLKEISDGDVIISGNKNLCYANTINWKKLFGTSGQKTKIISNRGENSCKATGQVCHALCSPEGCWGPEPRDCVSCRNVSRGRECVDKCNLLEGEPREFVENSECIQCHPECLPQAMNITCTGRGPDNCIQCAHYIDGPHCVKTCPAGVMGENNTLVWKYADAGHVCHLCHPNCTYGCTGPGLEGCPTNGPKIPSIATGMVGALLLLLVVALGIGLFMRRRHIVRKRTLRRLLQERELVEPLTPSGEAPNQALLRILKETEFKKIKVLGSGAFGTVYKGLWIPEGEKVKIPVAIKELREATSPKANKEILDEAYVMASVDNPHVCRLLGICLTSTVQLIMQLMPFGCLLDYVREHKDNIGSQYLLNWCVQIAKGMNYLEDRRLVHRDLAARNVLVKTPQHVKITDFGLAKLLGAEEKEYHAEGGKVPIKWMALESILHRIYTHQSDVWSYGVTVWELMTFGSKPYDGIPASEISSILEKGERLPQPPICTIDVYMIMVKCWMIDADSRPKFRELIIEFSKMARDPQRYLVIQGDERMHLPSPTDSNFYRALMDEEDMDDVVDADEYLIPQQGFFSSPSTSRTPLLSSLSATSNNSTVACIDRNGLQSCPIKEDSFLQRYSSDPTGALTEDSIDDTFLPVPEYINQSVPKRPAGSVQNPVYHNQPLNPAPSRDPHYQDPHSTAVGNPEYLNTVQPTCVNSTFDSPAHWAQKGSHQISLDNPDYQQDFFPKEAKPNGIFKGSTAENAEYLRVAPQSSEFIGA
Ephrin type-A receptor 4 (Homo sapiens), sequence (P54764 whole entry): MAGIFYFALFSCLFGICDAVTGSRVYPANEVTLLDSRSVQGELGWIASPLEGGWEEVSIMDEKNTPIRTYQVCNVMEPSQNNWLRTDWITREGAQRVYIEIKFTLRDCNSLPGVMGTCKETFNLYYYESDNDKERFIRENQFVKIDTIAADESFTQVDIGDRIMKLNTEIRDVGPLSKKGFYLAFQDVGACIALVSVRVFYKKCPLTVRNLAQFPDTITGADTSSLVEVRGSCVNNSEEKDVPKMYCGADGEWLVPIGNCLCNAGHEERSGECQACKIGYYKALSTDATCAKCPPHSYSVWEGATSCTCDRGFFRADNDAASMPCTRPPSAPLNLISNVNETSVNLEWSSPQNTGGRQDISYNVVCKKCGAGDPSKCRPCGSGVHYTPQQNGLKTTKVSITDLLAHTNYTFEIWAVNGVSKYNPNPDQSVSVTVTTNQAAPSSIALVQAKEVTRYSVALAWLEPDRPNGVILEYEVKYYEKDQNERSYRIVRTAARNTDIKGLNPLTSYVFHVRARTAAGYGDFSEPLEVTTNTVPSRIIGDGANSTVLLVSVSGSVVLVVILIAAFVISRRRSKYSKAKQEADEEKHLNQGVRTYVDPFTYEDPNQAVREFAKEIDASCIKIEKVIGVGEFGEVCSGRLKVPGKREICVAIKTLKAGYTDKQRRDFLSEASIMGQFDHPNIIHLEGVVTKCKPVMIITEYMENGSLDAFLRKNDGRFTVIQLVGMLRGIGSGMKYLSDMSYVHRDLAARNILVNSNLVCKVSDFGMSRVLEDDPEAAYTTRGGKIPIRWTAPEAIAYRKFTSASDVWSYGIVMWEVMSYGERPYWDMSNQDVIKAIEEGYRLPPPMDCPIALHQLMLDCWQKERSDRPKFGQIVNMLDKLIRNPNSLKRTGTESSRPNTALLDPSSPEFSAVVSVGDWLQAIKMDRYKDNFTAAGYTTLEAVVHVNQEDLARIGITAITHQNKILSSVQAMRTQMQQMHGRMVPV

Consider `Cc1cc(Cl)cc2c1NC(=O)C2=NNc1ccc(S(N)(=O)=O)cc1`, for which the inhibition (commonly the drop in the measured response relative to a control, in per cent) in assay [1] is 3.73%; in [2] it was -0.55%; in assay [3], 2.83%; in assay [4], 1.34%; in [5], 1.02%; in assay [6], 3.32%. Besides, the inhibition in assay [7] was 2.87%; in assay [8] it was 6.66%; in assay [9] it was 7.34%; in assay [10], 4.48%; in [11], 1.31%; in assay [12], 3.65%. Moreover, the inhibition in [13] came to 1.13%; in assay [14] it was 1.3%; in assay [15], 1.46%; in assay [16], 2.46%; in assay [17] it was 3.15%; in [18], 6.08%. In addition, the values for the inhibition in assay [19] and in [20] were 6.7% and 2.65%, respectively.

In the case of `COc1ccc2ncnc(Nc3ccc(OCc4ccccc4)cc3)c2c1`, the inhibition was found to be 5.68% in assay [1]; 2.24% in assay [2]; 4.15% in assay [3]; 1.06% in [4]; 0.85% in [5]; 2.45% in assay [6]. Moreover, the inhibition stood at 3.28% in [7]; 5.9% in assay [8]; 5.92% in assay [9]; 3.16% in [10]; 6.18% in [11]; 4.29% in assay [12]. Besides, the inhibition in assay [13] amounted to 1.66%; in assay [14], 2.58%; in assay [15], 0.41%; in assay [16], 1.73%; in assay [17] it was 30.9%; in assay [18], 56.2%. For the same compound, the figures for the inhibition in [19] and in [20] were 85.1% and -1.28%, respectively.

`NC(=O)c1cccc(Nc2nccc(Nc3cccc(F)c3)n2)c1`: the inhibition in assay [1] is 1.97%; in [2] it was -1.09%; in assay [3] it was 2.58%; in assay [4] it was -0.63%; in assay [5], 17.9%; in assay [6], 0.42%. Also, the inhibition in assay [7] was 7.65%; in assay [8], 5.65%; in assay [9], 29.1%; in [10], 3.44%; in assay [11], 18.1%; in assay [12], 2.13%. The inhibition is 2.83% in assay [13]; -0.22% in assay [14]; 5.23% in assay [15]; 0.04% in assay [16]; 3.14% in [17]; 5.37% in assay [18]. The inhibition in [19] is 13.2%; in assay [20] it was -2.66%.

`COC(=O)c1cncc(/C=C/c2c(C)cc(O)cc2C)c1`: the inhibition in [1] is 4.21%; in [2], 0.04%; in assay [3] it was 4.09%; in assay [4] it was 10.3%; in [5] it was 40.2%; in assay [6] it was 7.42%. Further, the inhibition in assay [7] was 16.2%; in assay [8], 19%; in assay [9] it was 66.6%; in [10], 15.3%; in assay [11] it was 56.4%; in assay [12] it was 6.09%. Besides, the inhibition is 11.8% in assay [13]; 6.99% in assay [14]; 38.7% in assay [15]; 1.31% in assay [16]; 2.82% in assay [17]; 7.72% in assay [18]. Moreover, the inhibition in assay [19] turned out to be 10%; in assay [20], 2.19%.
